High-throughput results: PubChem, several laboratories
Rows were chosen to be rich in hits. Some 3.9% of all compounds tested hit in one or more screens of this group.
Mtb FBA inh: Mtb FBA enzyme inhibitors, primary screen, biochemical, fluorescence, strain H37Rv. Fructose-bisphosphate aldolase (Mycobacterium tuberculosis (strain ATCC 25618 / H37Rv)), …. purified M. tuberculosis FBA, fluorescence read-out. hit rate 2.3% among 360,000. inhibition, % at 1 µM; in the data active means inhibition above about 27%;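 further: 0% = vehicle and 100% = reference inhibitor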
Target sequence (P9WQA3 whole entry, looked up): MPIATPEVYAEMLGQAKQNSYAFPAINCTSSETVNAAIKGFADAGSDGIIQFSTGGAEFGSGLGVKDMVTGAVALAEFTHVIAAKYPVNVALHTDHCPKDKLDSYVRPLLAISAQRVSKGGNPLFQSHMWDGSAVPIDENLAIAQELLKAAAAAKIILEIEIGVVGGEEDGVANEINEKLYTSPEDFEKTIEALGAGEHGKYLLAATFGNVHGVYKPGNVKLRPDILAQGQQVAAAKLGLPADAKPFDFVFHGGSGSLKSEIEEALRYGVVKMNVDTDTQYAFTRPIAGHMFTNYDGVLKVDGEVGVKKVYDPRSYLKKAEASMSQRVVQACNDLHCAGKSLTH
GDH-TPI counter-1: GDH-TPI coupling enzyme inhibitors, primary screen, artefact control for M. tuberculosis FBA inhibitor project, biochemical, absorbance, full deck. GDH-TPI coupled enzyme counterscreen, NADH absorbance. inhibition, % at 4.8 µM. hit rate 1.2% among 360,000;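 further: 0% = DMSO wells and 100% = wells lacking the enzyme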
CCHF vOTU inh: CCHFV vOTU protease inhibitors, primary screen, biochemical, Pep-AMC substrate, fluorescence; inhibition, % at 11.5 µM; hit rate 0.55% among 370,000; AID 651958, 2012; further: 0% = vehicle wells with enzyme and 100% = no enzyme wells
BH1578 lux ind: inducers of Vibrio cholerae quorum light production without autoinducers, primary screen, BH1578 luxS cqsA deficient, single point; V. cholerae BH1578 lux reporter, luminescence, 6 h; hit rate 0.16% among 350,000; AID 588436, 2011; activation, % at 18.7 µM; in the data active means activation mostly above about 9.7%, no sharp cut-off
Mtb FBA inh conf: M. tuberculosis aldolase blockers, biochemical, fluorescence, strain H37Rv, confirmation. AID 651616, 2012. shares compounds with Mtb FBA inh. inhibition, % at 1 µM. hit rate 78% among 5,600. purified M. tuberculosis FBA, fluorescence read-out; in the data active means inhibition above about 27%;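 further: 0% = vehicle wells and 100% = reference inhibitor wells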
GDH-TPI counter-2: GDH-TPI coupling enzyme inhibitors, artefact control for M. tuberculosis FBA inhibitor project, biochemical, fluorescence, high throughput. shares compounds with Mtb FBA inh. GDH-TPI coupled enzyme counterscreen. inhibition, % at 1 µM. hit rate 81% among 5,600; in the data active means inhibition above about 10%
* = called active by the depositor; i = inactive; · = no result shown; + = active, no number. Unless noted, no stated cut-off is given here; in the data, active means inhibition above about 30%; inactive means the rest.

SMILES	Mtb FBA inh	GDH-TPI counter-1	CCHF vOTU inh	BH1578 lux ind	Mtb FBA inh conf	GDH-TPI counter-2
CCCn1nc2cc(C(=O)NCc3ccccc3OC)ccc2c1OCC	42.4*	15.7	-36.9	-10.9	-2.3	-3.7
O=C(O)c1ccc(/C=N/n2cc(-c3ccccc3)[nH]c2=S)cc1	37.4*	9.5	4.1	i	49.6*	38.3*
O=C(c1ccc(F)cc1)n1ccc(-c2cnc(-c3ccccc3)s2)n1	46.6*	22.1	-19.3	-0.9	81.3*	59.3*
CCn1c(SC)nnc1-c1ccc(S(=O)(=O)N2CCCCC2)cc1	28.3*	9.9	4.1	-0.9	42.1*	34.4*
CC(C)NC(=S)N/N=C/c1cc(Br)ccc1O	0.7	12.8	-2.2	3.3	·	·
O=S(=O)(c1cccs1)N1CN(CC2CCCO2)c2nc3ccccc3nc21 (stereo not given)	51.3*	21.2	1.3	-0.5	70.3*	58.1*
Clc1ccc2nnc(Cl)n2n1	7.1	-2.5	11.9	i	·	·
COC(=O)C1(C(=O)OC)C[C@H](/C=C/c2ccccc2)N(Cc2ccccc2OC)[C@@H]1c1cccs1	·	·	13.5	·	·	·
COc1ccc(C2CC(=O)Oc3c2c(=O)n(C)c2ccccc32)c(OC)c1OC (stereo not given)	36.9*	3.2	1.7	-0.3	-21.5	-18.6
CCOC(=O)N1CCC(NC(=O)C2CCN(c3ccc(N4CCOCC4)nn3)CC2)CC1	30.6*	13.0	·	i	123.3*	106.6*
COc1ccccc1CNC(=O)c1cc(-c2ccccc2)nn1CC1CC(c2cccnc2)=NO1 (stereo not given)	0.7	5.0	-6.6	i	·	·
c1ccc(-n2cc(CN3CCC(N4CCOCC4)CC3)c(-c3ccc4c(c3)OCO4)n2)cc1	36.4*	11.2	-6.2	-0.4	54.6*	65.5*
COc1ccc2oc(=O)c(C(=O)N3CCN(C(=O)c4ccccc4)CC3)cc2c1	27.3*	1.5	-50.6	-0.3	118.7*	92.2*
O=C(O)c1ccc(C2Nc3ccccc3C(=O)N2Cc2ccccc2)cc1 (stereo not given)	76.5*	0.4	-72.8	-0.5	8.8	5.2
O=C(NCCOc1ccccc1Cl)c1cccc2c1C(=O)c1ccc(Cl)cc1S2(=O)=O	0.5	-5.8	-1.8	i	·	·
COc1cc(C#Cc2c(-c3ccccc3OC)oc3ccccc23)cc(OC)c1	34.4*	23.8	3.0	i	0.3	2.0
CC(C)CN(C(=O)COC(=O)c1ccccc1NCc1ccco1)c1c(N)n(Cc2ccccc2)c(=O)[nH]c1=O	30.5*	-0.7	-25.2	i	152.0*	122.6*
COc1ccc(C)cc1N(CC(N)=O)S(=O)(=O)c1ccc(C)cc1	-9.6	14.6	-8.0	3.1	·	·
CCCCn1c(N)c(N(CCOC)C(=O)COC(=O)COc2c(C)cccc2C)c(=O)[nH]c1=O	-0.8	4.3	1.4	-2.8	·	·
CC(C)NC(=O)NC(=O)COC(=O)c1ccc(S(=O)(=O)NCc2ccco2)cc1	1.1	6.4	1.4	-0.6	·	·
Cc1nn(C)c(C(=O)NNC(=S)NCc2ccco2)c1Br	0.8	7.7	-3.6	-0.3	·	·
O=C(Nc1nc2nc(-c3ccccc3)cc(-c3ccccc3)n2n1)c1ccco1	43.2*	28.0	-9.5	i	132.2*	97.8*
O=C1CC(C(=O)Nc2ccccc2)C2(CCCCC2)O1 (stereo not given)	50.1*	2.0	2.4	0.6	3.4	-4.1
COc1ccc(OC)c(C(=O)COC(=O)CN2C(=O)NC3(CCCCC3C)C2=O)c1 (stereo not given)	-3.2	-7.9	0.1	-1.4	·	·
O=C1Nc2ncccc2OC1CCCl (stereo not given)	-1.5	10.4	7.2	0.4	·	·
SMILES	Mtb FBA inh	GDH-TPI counter-1	CCHF vOTU inh	BH1578 lux ind	Mtb FBA inh conf	GDH-TPI counter-2
O=C(NCCCCc1ccccc1)c1cccc(Br)c1	-1.1	8.4	2.4	i	·	·
CCCC1S/C(=N/N=C/c2cccs2)NC1=O (stereo not given)	-1.8	28.0	6.4	-0.6	·	·
Cc1cccn2c(=O)c3cc(C(=O)NC4CCCC4)c(=N)n(CCc4ccccc4)c3nc12	63.2*	5.0	-27.4	-0.5	119.0*	78.2*
NC(=O)c1ccc(NC(=O)COC(=O)c2cc(S(=O)(=O)N3CCOCC3)ccc2N2CCCCC2)cc1	-1.0	6.2	4.5	-0.8	·	·
Cc1ccc(CN2C(=NC(=O)CCC(=O)O)SC3CS(=O)(=O)CC32)cc1 (stereo not given)	-0.1	-5.1	-14.3	-0.4	·	·
COc1ccc(OC)c(/C=N/NC(=O)CC2C(=O)NN=C2C)c1 (stereo not given)	68.2*	15.2	-89.5	0.6	41.6*	37.7*
COCCCNc1nc(N)c([N+](=O)[O-])c(NCc2ccccc2)n1	-3.6	15.1	12.8	-1.8	·	·
COc1ccccc1NC(=S)NC12CN3CN(CN(C3)C1)C2	-1.7	4.5	9.0	-0.2	·	·
O=c1c2c(nc3cc(-c4cccc(F)c4)[nH]n13)CCC2	37.2*	2.5	2.8	-0.3	-3.5	-2.6
O=C(CCNC(=O)c1ccc([N+](=O)[O-])cc1)NCc1cccs1	-0.1	-7.0	-2.2	-3.8	·	·
c1ccc(-c2cn3c(n2)SCC3)cc1	1.4	-1.4	-9.6	-4.0	·	·
COCCN(C(=O)COC(=O)c1ccccc1NCc1ccco1)c1c(N)n(Cc2ccccc2)c(=O)[nH]c1=O	81.2*	10.8	-75.3	-0.8	150.9*	117.7*
CC(C)(C)c1ccc(C(=O)NCCc2ccccc2)cc1	27.1*	5.5	10.0	-1.3	111.1*	93.4*
COc1ccccc1NC(=O)CSc1nc2c(sc3ccccc32)c(=O)n1CCN(C)C	51.1*	21.9	-27.1	-0.2	75.6*	60.2*
CCCCNC(=O)c1cn(CC)c2cc(N3CCN(C)CC3)c(F)cc2c1=O	22.4	8.9	-9.9	i	·	·
CCc1ccccc1Cn1c(=O)oc2cccnc21	40.4*	-7.3	-7.3	-0.5	41.4*	37.0*
COc1ccc(C(=O)NCCNc2nc3ccc(C)cc3cc2C#N)cc1OC	34.7*	-1.4	-43.1	i	+	157.5*
Cc1ccc(-c2nc(S(=O)(=O)c3ccc(C)cc3)c(N(C)C)o2)cc1	-0.8	-0.3	5.2	i	·	·
CCOC(=O)c1c(-c2ccccc2)oc2ccc(OC(C)=O)cc12	43.0*	10.2	-19.3	7.1	2.3	-4.4
CCN(CC)CCN(Cc1cc2cc3c(cc2[nH]c1=O)OCO3)C(=S)NCCCOC	39.2*	26.9	-42.3	-0.6	96.8*	80.5*
Cc1ccsc1-c1nc(-c2ccccc2)c(-c2ccccc2)[nH]1	29.3*	16.5	-11.7	0.4	91.4*	74.0*
Cc1ncc([N+](=O)[O-])n1S(=O)(=O)c1ccc2c(c1)OCCO2	1.7	-4.5	11.0	-1.4	·	·
CCSC1=N/C(=C/c2ccsc2)C(=O)N1c1ccccc1	5.2	11.4	-7.2	-5.9	·	·
CCCCc1cc(=O)oc2cc(OCC(=O)N3CCOCC3)ccc12	29.6*	16.1	-10.8	-0.3	138.7*	100.9*
